Source: PubChem BioAssay (NCATS)
Values without a mark were called inactive. Unless noted, calls come from the whole dose curve; as a rule, active = well fitted curve in the direction sought with a large enough effect in the main read-out, with a control signal flat (not every such curve was filed as active); inconclusive = small, poorly fitted or top-dose-only effect, or effect the other way, or a change in a side signal; inactive = no such curve, though single readings can be large or run the other way. Results filed as inconclusive are left out.

Target: Tumor susceptibility gene 101 protein (Homo sapiens) (UniProt Q99816)
Sequence (Q99816 whole entry, looked up): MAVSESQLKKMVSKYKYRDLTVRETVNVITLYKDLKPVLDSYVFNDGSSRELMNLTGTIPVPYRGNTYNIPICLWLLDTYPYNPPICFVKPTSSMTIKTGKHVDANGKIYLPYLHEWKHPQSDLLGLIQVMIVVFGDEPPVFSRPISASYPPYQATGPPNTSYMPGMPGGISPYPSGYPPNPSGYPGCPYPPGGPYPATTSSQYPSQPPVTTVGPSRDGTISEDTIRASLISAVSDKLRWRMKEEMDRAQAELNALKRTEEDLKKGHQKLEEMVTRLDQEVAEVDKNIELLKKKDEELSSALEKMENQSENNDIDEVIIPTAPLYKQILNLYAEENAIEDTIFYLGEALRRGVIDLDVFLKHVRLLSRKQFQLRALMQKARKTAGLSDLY
Experiment: qHTS Validation Assay for Iinhibitors of HIV-1 Budding by Blocking the Interaction of PTAP/TSG101 (AID 485342; calls by dose curve; note: 0% is about no effect)
Details: TSG101-PTAP binding, fluorescence polarization, 4-point titration; series mostly up to 115 µM; fluorescence change: at the top concentration
How it was run: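 Tsg101 binding domain (10 uM final) in pH 7.5 HEPES/NaCl/Tween 20/EDTA/TCEP buffer was mixed with pin-transferred compounds, then FITC-labeled PTAP peptide (50 nM final) was added; after 20 min at r.t., fluorescence polarization was read.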

| Compound | fluorescence change [%] |
| --- | --- |
| Cc1ccc(/C(=C\CN2CCCC2)c2ccccn2)cc1 | 3.93 |
| NC(=O)c1cn(Cc2c(F)cccc2F)nn1 | 0.83 |
| CCN(CC)CCOCCOC(=O)C1(c2ccccc2)CCCC1 | 4.88 |
| COCCCC/C(=N\OCCN)c1ccc(C(F)(F)F)cc1 | -2.34 |
| Cc1nc2ccccn2c(=O)c1CCN1CCC(C(=O)c2ccc(F)cc2)CC1 | 3.6 |
| NC1=NCC2c3ccccc3Cc3ccccc3N12 (centres undefined) | 0.791 |
| Cc1scc2c1N(C(=O)CN1CCN(C)CC1)c1ccccc1NC2=O | -3.87 |
| CC(C)(C)c1ccc(C(=O)CCCN2CCC(OC(c3ccccc3)c3ccccc3)CC2)cc1 | 3.55 |
| CN(C)C/C=C(/c1ccc(Br)cc1)c1cccnc1 | -0.542 |
| CN1C(=O)CC[C@H]1c1cccnc1 | 5.31 |
| CN(C(=O)CCCOc1ccc2[nH]c(=O)ccc2c1)C1CCCCC1 | -1.09 |
| NC(N)=N/N=C/c1c(Cl)cccc1Cl | 1.72 |
| CC(=O)[C@@]1(O)CC[C@H]2[C@@H]3CCC4=CC(=O)CC[C@]4(C)[C@H]3CC[C@@]21C | 1.57 |
| C[C@@H](O)[C@H]1C(=O)N2C(C(=O)O)=C(SCCN=CN)C[C@H]12 | -0.768 |
| C[C@]12CC[C@@H]3c4ccc(O)cc4C[C@@H](CCCCCCCCCS(=O)CCCC(F)(F)C(F)(F)F)[C@H]3[C@@H]1CC[C@@H]2O (some centres undefined) | -1.86 |
| CCn1nc(C(=O)O)c(=O)c2cc3c(cc21)OCO3 | 2.17 |
| Brc1c(NC2=NCCN2)ccc2nccnc12 | -4.59 |
| CN(C)[C@@H]1C(=O)C(C(N)=O)=C(O)[C@@]2(O)C(=O)C3=C(O)c4c(O)ccc(Cl)c4[C@@H](O)[C@H]3C[C@@H]12 | -0.561 |
| CCCCCCCC/C=C\CCCCCCCC(=O)NCc1ccc(O)c(OC)c1 | -14.7 |
| COC(=O)C1=C(C)NC(C)=C(C(=O)OC(C)(C)CN(C)CCC(c2ccccc2)c2ccccc2)C1c1cccc([N+](=O)[O-])c1 (centres undefined) | -13.9 |
| CCOC(=O)c1cnc2c(cnn2CC)c1NN=C(C)C | 4.25 |
| CCN(CC)CCCN(c1ccccc1)C1Cc2ccccc2C1 | 1.53 |
| CSc1ccc(C(=O)c2[nH]c(=O)[nH]c2C)cc1 | -1.99 |

Test system: not listed separately
Experiment: qHTS Validation Assay to Find Inhibitors of Chronic Active B-Cell Receptor Signaling (AID 485345);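 note: 0% = untreated basal cells and 100% = 10 µM MG-132 proteasome inhibitor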
Details: ABC-DLBCL cells, chronic BCR signaling reporter, CBG luciferase; series mostly up to 46.1 µM; activity change: at the top concentration
How it was run: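 TMD8 ABC-DLBCL cells with dox-inducible green luciferase–IκBα fusion and red native luciferase; compounds 46 uM–3 nM, 4 h at 37C with doxycycline in 0.5% FBS IMDM. Green/red ratio normalized to basal and 10 uM MG-132.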

| Compound | activity change [%] |
| --- | --- |
| CC(N=C(NC#N)Nc1ccncc1)C(C)(C)C (centres undefined) | -11 |
| Cc1ccc(/C(=C\CN2CCCC2)c2ccccn2)cc1 | -20.8 |
| NC(=O)c1cn(Cc2c(F)cccc2F)nn1 | -10.8 |
| CCN(CC)CCOCCOC(=O)C1(c2ccccc2)CCCC1 | 1.16 |
| Cc1nc2ccccn2c(=O)c1CCN1CCC(C(=O)c2ccc(F)cc2)CC1 | -27.9 |
| NC1=NCC2c3ccccc3Cc3ccccc3N12 (centres undefined) | -6.76 |
| COC(=O)[C@@H](N)Cc1ccc(O)c(O)c1 | -5.34 |
| CCCN1C[C@H](CSC)C[C@@H]2c3cccc4[nH]cc(c34)C[C@H]21 | -19.7 |
| Cc1cccc(C)c1NC(=O)C(C)N (centres undefined) | 9.27 |
| COc1ccc([C@@H]2Sc3ccccc3N(CCN(C)C)C(=O)[C@@H]2OC(C)=O)cc1 | -6.81 |
| Cc1scc2c1N(C(=O)CN1CCN(C)CC1)c1ccccc1NC2=O | -11.3 |
| CCn1cc(C(=O)O)c(=O)c2cc3c(cc21)OCO3 | 6.85 |
| CC(C)(C)c1ccc(C(=O)CCCN2CCC(OC(c3ccccc3)c3ccccc3)CC2)cc1 | 2.4 |
| CN(C)C/C=C(/c1ccc(Br)cc1)c1cccnc1 | -2.65 |
| CN1C(=O)CC[C@H]1c1cccnc1 | 1.05 |
| CC(C)(Oc1ccc(CCNC(=O)c2ccc(Cl)cc2)cc1)C(=O)O | 1.58 |
| NC(N)=N/N=C/c1c(Cl)cccc1Cl | -5.68 |
| CC(=O)[C@@]1(O)CC[C@H]2[C@@H]3CCC4=CC(=O)CC[C@]4(C)[C@H]3CC[C@@]21C | -26.9 |
| C[C@@H](O)[C@H]1C(=O)N2C(C(=O)O)=C(SCCN=CN)C[C@H]12 | -7.26 |
| COc1ccc2c(c1OC)C(=O)O[C@@H]2[C@H]1c2c(cc3c(c2OC)OCO3)CCN1C | -20.8 |
| CCn1nc(C(=O)O)c(=O)c2cc3c(cc21)OCO3 | 1.91 |
| CN(C)[C@@H]1C(=O)C(C(N)=O)=C(O)[C@@]2(O)C(=O)C3=C(O)c4c(O)ccc(Cl)c4[C@@H](O)[C@H]3C[C@@H]12 | -5.59 |
| CCCCCCCC/C=C\CCCCCCCC(=O)NCc1ccc(O)c(OC)c1 | -12.6 |
| COC(=O)C1=C(C)NC(C)=C(C(=O)OC(C)(C)CN(C)CCC(c2ccccc2)c2ccccc2)C1c1cccc([N+](=O)[O-])c1 (centres undefined) | 11.1 |
| C[N+](C)(C)CCCCCCCCCC[N+](C)(C)C | -1.19 |
| CCOC(=O)c1cnc2c(cnn2CC)c1NN=C(C)C | 1.97 |
